Measurements published in PMC11062922 (Nature Chemical Biology, 2023).
Read-outs that look alike come from different tables or passages of the source.

Key:
Details in all cases: read-out: apparent Kd, n = 1
[1] = tested on: NTRK1
[2] = tested on: NUAK2
[3] = tested on: PAK6
[4] = compound concentrations:100 nM and 1000 nM (sheet 'Lestaurtinib' of Supplementary Table 1),run:Lestaurtinib_03260_R2,Plate:MR033
[5] = compound concentrations:100 nM and 1000 nM (sheet 'Lestaurtinib' of Supplementary Table 1),run:Lestaurtinib_02339_R2,Plate:MR001
[6] = compound concentrations:100 nM and 1000 nM (sheet 'Lestaurtinib' of Supplementary Table 1),run:Lestaurtinib_02364_R3,Plate:MR002
[7] = compound concentrations:100 nM and 1000 nM (sheet 'Lestaurtinib' of Supplementary Table 1),run:Lestaurtinib_02381_R1,Plate:MR004

In the case of Lestaurtinib, the potency estimated from few doses ([1]; compound concentrations:100 nM and 1000 nM (sheet 'Lestaurtinib' of Supplementary Table 1),run:Lestaurtinib_03260_R1,Plate:MR033) is reported as 898 nM, the potency estimated from few doses [1, 4] is reported as 635 nM and the potency estimated from few doses ([2]; compound concentrations:100 nM and 1000 nM (sheet 'Lestaurtinib' of Supplementary Table 1),run:Lestaurtinib_02339_R1,Plate:MR001) is reported as 489 nM. The potency estimated from few doses [2, 5] was 23.7 nM, the potency estimated from few doses ([2]; compound concentrations:100 nM and 1000 nM (sheet 'Lestaurtinib' of Supplementary Table 1),run:Lestaurtinib_02339_R3,Plate:MR001) was 373 nM and the potency estimated from few doses [2, 6] was 260 nM. It also gave a potency estimated from few doses ([2]; compound concentrations:100 nM and 1000 nM (sheet 'Lestaurtinib' of Supplementary Table 1),run:Lestaurtinib_02367_R1,Plate:MR003) of 873 nM, a potency estimated from few doses ([2]; compound concentrations:100 nM and 1000 nM (sheet 'Lestaurtinib' of Supplementary Table 1),run:Lestaurtinib_02367_R2,Plate:MR003) of 382 nM and a potency estimated from few doses [2, 7] of 394 nM. For the same substance, the potency estimated from few doses ([2]; compound concentrations:100 nM and 1000 nM (sheet 'Lestaurtinib' of Supplementary Table 1),run:Lestaurtinib_02381_R2,Plate:MR004) was 113 nM, the potency estimated from few doses ([2]; compound concentrations:100 nM and 1000 nM (sheet 'Lestaurtinib' of Supplementary Table 1),run:Lestaurtinib_02407_R2,Plate:MR005) was 70.6 nM and the potency estimated from few doses ([2]; compound concentrations:100 nM and 1000 nM (sheet 'Lestaurtinib' of Supplementary Table 1),run:Lestaurtinib_02422_R1,Plate:MR006) was 77.8 nM. For the same substance, the potency estimated from few doses ([2]; compound concentrations:100 nM and 1000 nM (sheet 'Lestaurtinib' of Supplementary Table 1),run:Lestaurtinib_02422_R2,Plate:MR006) was 44.9 nM, the potency estimated from few doses ([2]; compound concentrations:100 nM and 1000 nM (sheet 'Lestaurtinib' of Supplementary Table 1),run:Lestaurtinib_02437_R1,Plate:MR007) was 140 nM and the potency estimated from few doses ([2]; compound concentrations:100 nM and 1000 nM (sheet 'Lestaurtinib' of Supplementary Table 1),run:Lestaurtinib_02438_R1,Plate:MR008) was 22.1 nM. It also gave a potency estimated from few doses ([2]; compound concentrations:100 nM and 1000 nM (sheet 'Lestaurtinib' of Supplementary Table 1),run:Lestaurtinib_02443_R1,Plate:MR009) of 70 nM, a potency estimated from few doses ([2]; compound concentrations:100 nM and 1000 nM (sheet 'Lestaurtinib' of Supplementary Table 1),run:Lestaurtinib_02443_R2,Plate:MR009) of 75.5 nM and a potency estimated from few doses ([2]; compound concentrations:100 nM and 1000 nM (sheet 'Lestaurtinib' of Supplementary Table 1),run:Lestaurtinib_02443_R3,Plate:MR009) of 696 nM. The potency estimated from few doses ([2]; compound concentrations:100 nM and 1000 nM (sheet 'Lestaurtinib' of Supplementary Table 1),run:Lestaurtinib_02473_R2,Plate:MR010) was 100 nM, the potency estimated from few doses ([2]; compound concentrations:100 nM and 1000 nM (sheet 'Lestaurtinib' of Supplementary Table 1),run:Lestaurtinib_02473_R3,Plate:MR010) was 53.1 nM and the potency estimated from few doses ([2]; compound concentrations:100 nM and 1000 nM (sheet 'Lestaurtinib' of Supplementary Table 1),run:Lestaurtinib_02482_R1,Plate:MR011) was 165 nM. It also gave a potency estimated from few doses ([2]; compound concentrations:100 nM and 1000 nM (sheet 'Lestaurtinib' of Supplementary Table 1),run:Lestaurtinib_02482_R2,Plate:MR011) of 98 nM, a potency estimated from few doses ([2]; compound concentrations:100 nM and 1000 nM (sheet 'Lestaurtinib' of Supplementary Table 1),run:Lestaurtinib_02482_R3,Plate:MR011) of 133 nM and a potency estimated from few doses ([2]; compound concentrations:100 nM and 1000 nM (sheet 'Lestaurtinib' of Supplementary Table 1),run:Lestaurtinib_02487_R1,Plate:MR012) of 87.5 nM. For the same substance, the potency estimated from few doses ([2]; compound concentrations:100 nM and 1000 nM (sheet 'Lestaurtinib' of Supplementary Table 1),run:Lestaurtinib_02487_R2,Plate:MR012) was 208 nM, the potency estimated from few doses ([2]; compound concentrations:100 nM and 1000 nM (sheet 'Lestaurtinib' of Supplementary Table 1),run:Lestaurtinib_02487_R3,Plate:MR012) was 85.6 nM and the potency estimated from few doses ([2]; compound concentrations:100 nM and 1000 nM (sheet 'Lestaurtinib' of Supplementary Table 1),run:Lestaurtinib_02496_R1,Plate:MR013) was 931 nM. It also gave a potency estimated from few doses ([2]; compound concentrations:100 nM and 1000 nM (sheet 'Lestaurtinib' of Supplementary Table 1),run:Lestaurtinib_02496_R3,Plate:MR013) of 50.7 nM, a potency estimated from few doses ([2]; compound concentrations:100 nM and 1000 nM (sheet 'Lestaurtinib' of Supplementary Table 1),run:Lestaurtinib_02566_R3,Plate:MR014) of 517 nM and a potency estimated from few doses ([2]; compound concentrations:100 nM and 1000 nM (sheet 'Lestaurtinib' of Supplementary Table 1),run:Lestaurtinib_02572_R1,Plate:MR015) of 368 nM. The potency estimated from few doses ([2]; compound concentrations:100 nM and 1000 nM (sheet 'Lestaurtinib' of Supplementary Table 1),run:Lestaurtinib_02572_R2,Plate:MR015) was 96.7 nM, the potency estimated from few doses ([2]; compound concentrations:100 nM and 1000 nM (sheet 'Lestaurtinib' of Supplementary Table 1),run:Lestaurtinib_02584_R1,Plate:MR017) was 207 nM and the potency estimated from few doses ([2]; compound concentrations:100 nM and 1000 nM (sheet 'Lestaurtinib' of Supplementary Table 1),run:Lestaurtinib_02584_R3,Plate:MR017) was 259 nM. It also gave a potency estimated from few doses ([2]; compound concentrations:100 nM and 1000 nM (sheet 'Lestaurtinib' of Supplementary Table 1),run:Lestaurtinib_02601_R3,Plate:MR018) of 396 nM, a potency estimated from few doses ([2]; compound concentrations:100 nM and 1000 nM (sheet 'Lestaurtinib' of Supplementary Table 1),run:Lestaurtinib_02606_R1,Plate:MR019) of 140 nM and a potency estimated from few doses ([2]; compound concentrations:100 nM and 1000 nM (sheet 'Lestaurtinib' of Supplementary Table 1),run:Lestaurtinib_02606_R2,Plate:MR019) of 121 nM. It also gave a potency estimated from few doses ([2]; compound concentrations:100 nM and 1000 nM (sheet 'Lestaurtinib' of Supplementary Table 1),run:Lestaurtinib_02606_R3,Plate:MR019) of 154 nM, a potency estimated from few doses ([2]; compound concentrations:100 nM and 1000 nM (sheet 'Lestaurtinib' of Supplementary Table 1),run:Lestaurtinib_02624_R1,Plate:MR020) of 92.2 nM and a potency estimated from few doses ([2]; compound concentrations:100 nM and 1000 nM (sheet 'Lestaurtinib' of Supplementary Table 1),run:Lestaurtinib_02624_R2,Plate:MR020) of 93.3 nM. The potency estimated from few doses ([2]; compound concentrations:100 nM and 1000 nM (sheet 'Lestaurtinib' of Supplementary Table 1),run:Lestaurtinib_02624_R3,Plate:MR020) was 72.9 nM, the potency estimated from few doses ([2]; compound concentrations:100 nM and 1000 nM (sheet 'Lestaurtinib' of Supplementary Table 1),run:Lestaurtinib_02741_R1,Plate:MR023) was 140 nM and the potency estimated from few doses ([2]; compound concentrations:100 nM and 1000 nM (sheet 'Lestaurtinib' of Supplementary Table 1),run:Lestaurtinib_02741_R2,Plate:MR023) was 124 nM. For the same substance, the potency estimated from few doses ([2]; compound concentrations:100 nM and 1000 nM (sheet 'Lestaurtinib' of Supplementary Table 1),run:Lestaurtinib_02741_R3,Plate:MR023) was 115 nM, the potency estimated from few doses ([2]; compound concentrations:100 nM and 1000 nM (sheet 'Lestaurtinib' of Supplementary Table 1),run:Lestaurtinib_02748_R3,Plate:MR024) was 59.8 nM and the potency estimated from few doses ([2]; compound concentrations:100 nM and 1000 nM (sheet 'Lestaurtinib' of Supplementary Table 1),run:Lestaurtinib_02752_R2,Plate:MR025) was 68.5 nM. It also gave a potency estimated from few doses ([2]; compound concentrations:100 nM and 1000 nM (sheet 'Lestaurtinib' of Supplementary Table 1),run:Lestaurtinib_02765_R1,Plate:MR026) of 298 nM, a potency estimated from few doses ([2]; compound concentrations:100 nM and 1000 nM (sheet 'Lestaurtinib' of Supplementary Table 1),run:Lestaurtinib_02765_R2,Plate:MR026) of 316 nM and a potency estimated from few doses ([2]; compound concentrations:100 nM and 1000 nM (sheet 'Lestaurtinib' of Supplementary Table 1),run:Lestaurtinib_02765_R3,Plate:MR026) of 88.4 nM. The potency estimated from few doses ([2]; compound concentrations:100 nM and 1000 nM (sheet 'Lestaurtinib' of Supplementary Table 1),run:Lestaurtinib_02766_R2,Plate:MR027) was 58.5 nM, the potency estimated from few doses ([2]; compound concentrations:100 nM and 1000 nM (sheet 'Lestaurtinib' of Supplementary Table 1),run:Lestaurtinib_02768_R1,Plate:MR028) was 89.9 nM and the potency estimated from few doses ([2]; compound concentrations:100 nM and 1000 nM (sheet 'Lestaurtinib' of Supplementary Table 1),run:Lestaurtinib_02768_R2,Plate:MR028) was 66.1 nM. It also gave a potency estimated from few doses ([2]; compound concentrations:100 nM and 1000 nM (sheet 'Lestaurtinib' of Supplementary Table 1),run:Lestaurtinib_02768_R3,Plate:MR028) of 146 nM, a potency estimated from few doses ([2]; compound concentrations:100 nM and 1000 nM (sheet 'Lestaurtinib' of Supplementary Table 1),run:Lestaurtinib_02795_R1,Plate:MR022) of 93.4 nM and a potency estimated from few doses ([2]; compound concentrations:100 nM and 1000 nM (sheet 'Lestaurtinib' of Supplementary Table 1),run:Lestaurtinib_02795_R2,Plate:MR022) of 95.4 nM. It also gave a potency estimated from few doses ([2]; compound concentrations:100 nM and 1000 nM (sheet 'Lestaurtinib' of Supplementary Table 1),run:Lestaurtinib_02795_R3,Plate:MR022) of 154 nM, a potency estimated from few doses ([2]; compound concentrations:100 nM and 1000 nM (sheet 'Lestaurtinib' of Supplementary Table 1),run:Lestaurtinib_02802_R2,Plate:MR029) of 79.5 nM and a potency estimated from few doses ([2]; compound concentrations:100 nM and 1000 nM (sheet 'Lestaurtinib' of Supplementary Table 1),run:Lestaurtinib_02802_R3,Plate:MR029) of 69.5 nM. For the same substance, the potency estimated from few doses ([2]; compound concentrations:100 nM and 1000 nM (sheet 'Lestaurtinib' of Supplementary Table 1),run:Lestaurtinib_02896_R1,Plate:MR030) was 90.1 nM, the potency estimated from few doses ([2]; compound concentrations:100 nM and 1000 nM (sheet 'Lestaurtinib' of Supplementary Table 1),run:Lestaurtinib_02896_R2,Plate:MR030) was 130 nM and the potency estimated from few doses ([2]; compound concentrations:100 nM and 1000 nM (sheet 'Lestaurtinib' of Supplementary Table 1),run:Lestaurtinib_03172_R1,Plate:MR031) was 98.7 nM. For the same substance, the potency estimated from few doses ([2]; compound concentrations:100 nM and 1000 nM (sheet 'Lestaurtinib' of Supplementary Table 1),run:Lestaurtinib_03252_R1,Plate:MR032) was 45.5 nM, the potency estimated from few doses ([2]; compound concentrations:100 nM and 1000 nM (sheet 'Lestaurtinib' of Supplementary Table 1),run:Lestaurtinib_03252_R2,Plate:MR032) was 831 nM and the potency estimated from few doses [2, 4] was 387 nM. For the same substance, the potency estimated from few doses [3, 5] was 151 nM, the potency estimated from few doses ([3]; compound concentrations:100 nM and 1000 nM (sheet 'Lestaurtinib' of Supplementary Table 1),run:Lestaurtinib_02364_R2,Plate:MR002) was 137 nM and the potency estimated from few doses [3, 6] was 91000 nM. It also gave a potency estimated from few doses ([3]; compound concentrations:100 nM and 1000 nM (sheet 'Lestaurtinib' of Supplementary Table 1),run:Lestaurtinib_02367_R3,Plate:MR003) of 89.2 nM, a potency estimated from few doses [3, 7] of 771 nM and a potency estimated from few doses ([3]; compound concentrations:100 nM and 1000 nM (sheet 'Lestaurtinib' of Supplementary Table 1),run:Lestaurtinib_02381_R3,Plate:MR004) of 136 nM. It also gave a potency estimated from few doses ([3]; compound concentrations:100 nM and 1000 nM (sheet 'Lestaurtinib' of Supplementary Table 1),run:Lestaurtinib_02407_R1,Plate:MR005) of 1800 nM.
